Measured values published in PubChem BioAssay (Tox21).
Values joined by “and” are separate entries in the source; they are usually repeats but may differ in a detail not shown here. Equal entries are not always repeated. Records with an inconclusive call do not appear. Some compounds were tested as several samples or in several runs, with calls that do not always agree. Active and inactive are the calls of the source. Unless noted, calls come from the whole dose curve; as a rule, active = well fitted curve in the direction sought with a large enough effect in the repeat runs; inconclusive = weak or mixed curves; inactive = no such curve, though single readings can be large; an effect the other way counts as inactive or inconclusive.

How the values were obtained:
[1] = qHTS assay for small molecules that induce genotoxicity in human embryonic kidney cells expressing luciferase-tagged ATAD5 (AID 651632); conditions: HEK293T ATAD5-luciferase induction, 16 h; series mostly up to 83.3 µM; note: nearly all actives have a fitted effect of over 15% in size; note: potency is the fitted concentration of half-maximal effect
In short: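 Quantitative HTS in HEK293T expressing luciferase-tagged ATAD5, whose levels rise upon DNA damage. Exposure ran 16 hr at 37C and 5% CO2, with luminescence read 30 min after Amplite addition at room temperature.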

[2] = qHTS assay for small molecules that induce genotoxicity in human embryonic kidney cells expressing luciferase-tagged ATAD5 - cell viability (AID 651634; calls by dose curve; note: nearly all actives have a fitted effect of over 25% in size); conditions: HEK293T ATAD5-luc cells viability, CellTiter-Fluor, 15.5 h; series mostly up to 83.3 µM
In short: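 After 15.5 hr incubation with compound at 37C, 5% CO2, HEK293T ATAD5-luciferase cells received CellTiter-Fluor reagent; fluorescence intensity was quantified following 30 min at 37C.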

[3] = qHTS assay for small molecule disruptors of the mitochondrial membrane potential - cell viability (AID 720634; calls by dose curve; note: nearly all actives have a fitted effect of over 20% in size; note: potency is the fitted concentration of half-maximal effect); conditions: HepG2 viability, ATP luminescence (CellTiter-Glo), 1 h; series mostly up to 83.2 µM
In short: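 ATP-based luminescent viability readout (CellTiter-Glo, 30 min, room temperature) in HepG2 cells multiplexed with the m-MPI membrane potential dye; compound exposure lasted 1 hr at 37 C.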

[4] = qHTS assay to test for compound auto fluorescence at 535 nm (green) in HepG2 cells (AID 720675); conditions: green autofluorescence 485/535 nm, 1 h; series mostly up to 46 µM
[5] = qHTS assay to test for compound auto fluorescence at 460 nm (blue) in HEK293 cells (AID 720678); conditions: blue autofluorescence 405/460 nm; series mostly up to 46 µM
In short: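 After cell attachment (4-5 hr, 37C), compounds were pinned onto HEK293 monolayers in 10% dialyzed FBS medium. The blue channel (405/460 nm) was read following overnight culture. Equivalency was calculated against triamterene.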

[6] = qHTS assay to test for compound auto fluorescence at 535 nm (green) in HEK293 cells (AID 720680); conditions: green autofluorescence 485/535 nm; series mostly up to 46 µM
[7] = qHTS assay to test for compound auto fluorescence at 460 nm (blue) in HEK293 cell free culture (AID 720681); conditions: cell-free medium, autofluorescence 405/460 nm (blue); series mostly up to 46 µM
In short: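 Compounds were added to cell-free DMEM with 10% FBS and fluorescence read directly. The blue channel used 405 nm excitation and 460 nm emission, with triamterene as the reference fluorophore.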

[8] = qHTS assay to test for compound auto fluorescence at 535 nm (green) in HEK293 cell free culture (AID 720682); conditions: cell-free medium, green autofluorescence 485/535 nm, stronger effect = higher value; series mostly up to 46 µM
In short: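 DMEM + 10% FBS, cell-free; cpd or DMSO pinned in; Ex485/Em535 read; output as fluorescein-equivalent signal.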

[9] = qHTS assay to test for compound auto fluorescence at 590 nm (red) in HEK293 cell free culture (AID 720683); conditions: cell-free medium autofluorescence, Ex540/Em590 red; series mostly up to 46 µM
In short: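 Cell-free wells of DMEM with 10% FBS received compound, and intrinsic fluorescence was read at excitation/emission 540/590 nm. Values expressed as equivalence to Rose Bengal sodium.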

[10] = qHTS assay to test for compound auto fluorescence at 590 nm (red) in HepG2 cell free culture (AID 720684); conditions: cell-free medium autofluorescence, red 540/590 nm; series mostly up to 46 µM
In short: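 Rose Bengal sodium served as the reference for red signal. Test compounds were dispensed into serum-containing MEM (10% FBS) without cells, and plates were read at 540/590 nm.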

[11] = qHTS assay to test for compound auto fluorescence at 460 nm (blue) in HepG2 cell free culture (AID 720685); conditions: Cell-free culture medium, blue autofluorescence 405/460 nm; series mostly up to 46 µM
In short: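 Cell-free plates of MEM plus 10% FBS received 23 nL compound or DMSO vehicle; blue-channel (405/460 nm) intensity scored against triamterene as reference fluorophore.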

[12] = qHTS assay to test for compound auto fluorescence at 535 nm (green) in HepG2 cell free culture (AID 720686); conditions: Cell-free medium, green autofluorescence 485/535 nm; series mostly up to 46 µM
[13] = qHTS assay to test for compound auto fluorescence at 460 nm (blue) in HepG2 cells (AID 720687); conditions: autofluorescence 405/460 nm, 1 h; series mostly up to 46 µM
In short: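 HepG2 cells in MEM with 10% FBS, attached overnight at 37 C, were exposed to compound or DMSO for 1 hr at 37 C, 5% CO2. Blue fluorescence was read at 405/460 nm, with triamterene as reference fluorophore.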

[14] = target: Glucocorticoid receptor (Homo sapiens) (UniProt P04150); test: qHTS assay to identify small molecule agonists of the glucocorticoid receptor (GR) signaling pathway (AID 720691; active = well fitted activation curve with a large enough effect in the signal ratio in the repeat runs, not every such curve was filed as active; the % refers to the signal ratio; note: potency is the fitted concentration of half-maximal effect); conditions: GR-bla HeLa, beta-lactamase reporter ratio, 18 h; series mostly up to 62.4 µM
In short: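 Cells: GR-bla HeLa, endogenous GR with stably integrated GRE-beta-lactamase reporter. Treatment 18 h, 37 C, compounds delivered in DMSO. Detection via LiveBLAzer B/G FRET substrate, 2 h RT, fluorescence intensity.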

[15] = target: Glucocorticoid receptor (Homo sapiens) (UniProt P04150); test: qHTS assay to identify small molecule antagonists of the glucocorticoid receptor (GR) signaling pathway (AID 720692; active = well fitted inhibition curve with a large enough effect in the signal ratio in the repeat runs, not every such curve was filed as active; the % refers to the signal ratio; note: potency is the fitted concentration of half-maximal effect); conditions: GR-bla HeLa, beta-lactamase FRET ratio, dexamethasone-stimulated, 18 h; series mostly up to 58.5 µM
In short: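 Quantitative HTS in antagonist format: HeLa cells expressing endogenous GR and a stably integrated GRE-bla reporter, stimulated with 5 nM dexamethasone (final) alongside test compounds for 18 h.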

[16] = qHTS assay for small molecule agonists of the p53 signaling pathway - cell viability (AID 651633; calls by dose curve;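 note: p53RE-bla HCT reporter cells with a stable beta-lactamase p53 reporter; nearly all actives have a fitted effect of over 30% in size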); conditions: p53RE-bla HCT-116 viability, ATP luminescence, 16 h; series mostly up to 83.3 µM
In short: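 p53RE-bla cells were treated with compound for 16 hours at 37 C. Cytotoxicity was then measured as CellTiter-Glo luminescence after 30 min at room temperature.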

[17] = qHTS assay to test for compound auto fluorescence at 590 nm (red) in HepG2 cells (AID 720674); conditions: HepG2 autofluorescence, red 540/590 nm, 1 h; series mostly up to 46 µM
In short: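 Seeding: 2,000 HepG2 cells/well, MEM/10% FBS, overnight 37 C. Dosing: compound vs DMSO. Incubation: 1 hr, 37 C, 5% CO2. Read: fluorescence 540 ex/590 em, Rose Bengal sodium as red reference.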

[18] = qHTS assay to test for compound auto fluorescence at 590 nm (red) in HEK293 cells (AID 720679); conditions: red autofluorescence 540/590 nm; series mostly up to 46 µM
In short: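 Plates of HEK293 cells (10% dialyzed FBS) are treated with 23 nL compound or DMSO vehicle after a 4-5 hr attachment period, incubated overnight at 37C, and read for red fluorescence at 540/590nm.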

[19] = qHTS assay for small molecule disruptors of the mitochondrial membrane potential (AID 720635); conditions: HepG2 mitochondrial membrane potential, Mito-MPS dye ratio; series mostly up to 83.2 µM; note: potency is the fitted concentration of half-maximal effect
In short: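 HepG2 cells exposed to compound 1 hr at 37C, then Mito-MPS dye 30 min. Ratio read of aggregate (540/590 nm) versus monomer (490/535 nm) fluorescence.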

Measured: Potency

Sequence of Glucocorticoid receptor (Homo sapiens) (P04150 whole entry, looked up): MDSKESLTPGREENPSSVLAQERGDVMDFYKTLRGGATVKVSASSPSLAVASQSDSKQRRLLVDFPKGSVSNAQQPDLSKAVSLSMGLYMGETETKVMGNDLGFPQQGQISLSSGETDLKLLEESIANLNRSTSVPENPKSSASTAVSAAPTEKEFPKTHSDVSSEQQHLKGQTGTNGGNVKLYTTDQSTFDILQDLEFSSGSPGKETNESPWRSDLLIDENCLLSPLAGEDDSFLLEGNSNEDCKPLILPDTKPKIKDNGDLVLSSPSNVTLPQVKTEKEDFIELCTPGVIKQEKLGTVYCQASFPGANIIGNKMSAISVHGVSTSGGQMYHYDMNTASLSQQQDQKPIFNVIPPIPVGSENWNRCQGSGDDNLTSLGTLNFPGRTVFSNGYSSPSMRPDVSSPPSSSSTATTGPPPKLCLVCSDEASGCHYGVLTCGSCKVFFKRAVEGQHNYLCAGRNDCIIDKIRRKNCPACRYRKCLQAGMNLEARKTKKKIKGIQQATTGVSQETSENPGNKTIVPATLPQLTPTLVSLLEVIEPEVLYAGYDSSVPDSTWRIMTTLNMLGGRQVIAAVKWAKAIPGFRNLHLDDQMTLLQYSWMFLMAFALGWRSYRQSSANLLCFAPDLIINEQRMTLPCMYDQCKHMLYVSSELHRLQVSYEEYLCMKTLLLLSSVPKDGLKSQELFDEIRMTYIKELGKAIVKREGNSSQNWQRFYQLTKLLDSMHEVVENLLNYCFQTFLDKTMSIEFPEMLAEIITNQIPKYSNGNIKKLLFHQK

CCc1ccc(O)c(OC)c1
not listed: [16] | [17] | [18] | [19]
inactive: all other assays above

CCCCNC(=O)NCCCC
not listed: [4] | [8] | [12] | [19]
inactive: all other assays above

CN(C)CCCN1c2ccccc2CCc2ccc(Cl)cc21
not listed: [1] | [8] | [15] | [19]
inactive: all other assays above

C=C(C)CS(=O)(=O)O
not listed: [8] | [12] | [19]
inactive: all other assays above

C=C1CC[C@H]2C[C@@H]1C2(C)C
not listed: [3] | [12] | [14] | [15] | [19]
inactive: all other assays above

CO[C@]12C[C@@H](COC(=O)c3cncc(Br)c3)CN(C)[C@@H]1Cc1cn(C)c3cccc2c13
not listed: [2] | [4] | [16] | [18]
inactive: all other assays above

Cc1ccc(C#N)cc1
not listed: [19]
inactive: all other assays above

COC(=O)C1=C(C)NC(C)=C(C(=O)OC)C1c1ccccc1[N+](=O)[O-]
inactive and 61.2 µM (active): [19]
active: [15] 10.7 µM and 27.6 µM
not listed: [2] | [4] | [18]
inactive: all other assays above

CC(C)OC(=O)c1ccccc1
not listed: [12] | [16] | [19]
inactive: all other assays above

COC(=O)CCSCCC(=O)OC
not listed: [15] | [16] | [17]
inactive: all other assays above

NC(CSCC(=O)O)C(=O)O (stereo not drawn)
not listed: [12] | [14] | [15] | [19]
inactive: all other assays above

O=Cc1cccc([N+](=O)[O-])c1
not listed: [16] | [19]
inactive: all other assays above

O=c1cc(-c2ccccc2)oc2ccccc12
active: [1] 17.2 µM and 19.3 µM | [19] 48.6 µM and 15.4 µM | [15] 27.5 µM and 14.3 µM
not listed: [3] | [14] | [16]
inactive: all other assays above

CCCC(=O)O[C@]1(C(=O)CO)CC[C@H]2[C@@H]3CCC4=CC(=O)CC[C@]4(C)[C@H]3[C@@H](O)C[C@@]21C
active: [14] 0.213 µM
not listed: [1] | [4] | [15] | [16] | [17] | [18] | [19]
inactive: all other assays above

OC1CCCCC1c1ccccc1 (stereo not drawn)
not listed: [12] | [19]
inactive: all other assays above

CCCCOCCOCCOCc1cc2c(cc1CCC)OCO2
inactive and 17.4 µM (active): [3]
active: [19] 55.1 µM
not listed: [1] | [14] | [15] | [16]
inactive: all other assays above
